Measurements: ChEMBL document CHEMBL3988442, “University of Dundee, Small-Polar-MMV Screening Library” (2021)
For some assays here: Potency and affinity values are given separately.

Key:
Design in all cases: scale not given: direction of the effect not stated beside the values
[1] = target: Protein translocase subunit SecA (Escherichia coli (strain K12)) (UniProt P10408); experiment: Assay to Identify E. coli SecA ATPase Inhibitors; type: functional; conditions: 30 µM
[2] = target: T1, Ubiquitin-activating enzyme e1, putative (Leishmania donovani (strain BPK282A1)) (UniProt E9BSI1); experiment: Leishmania donovani Ubiquitin Activating Enzyme (LdE1); type: functional; conditions: 30 µM
T1 sequence (whole entry): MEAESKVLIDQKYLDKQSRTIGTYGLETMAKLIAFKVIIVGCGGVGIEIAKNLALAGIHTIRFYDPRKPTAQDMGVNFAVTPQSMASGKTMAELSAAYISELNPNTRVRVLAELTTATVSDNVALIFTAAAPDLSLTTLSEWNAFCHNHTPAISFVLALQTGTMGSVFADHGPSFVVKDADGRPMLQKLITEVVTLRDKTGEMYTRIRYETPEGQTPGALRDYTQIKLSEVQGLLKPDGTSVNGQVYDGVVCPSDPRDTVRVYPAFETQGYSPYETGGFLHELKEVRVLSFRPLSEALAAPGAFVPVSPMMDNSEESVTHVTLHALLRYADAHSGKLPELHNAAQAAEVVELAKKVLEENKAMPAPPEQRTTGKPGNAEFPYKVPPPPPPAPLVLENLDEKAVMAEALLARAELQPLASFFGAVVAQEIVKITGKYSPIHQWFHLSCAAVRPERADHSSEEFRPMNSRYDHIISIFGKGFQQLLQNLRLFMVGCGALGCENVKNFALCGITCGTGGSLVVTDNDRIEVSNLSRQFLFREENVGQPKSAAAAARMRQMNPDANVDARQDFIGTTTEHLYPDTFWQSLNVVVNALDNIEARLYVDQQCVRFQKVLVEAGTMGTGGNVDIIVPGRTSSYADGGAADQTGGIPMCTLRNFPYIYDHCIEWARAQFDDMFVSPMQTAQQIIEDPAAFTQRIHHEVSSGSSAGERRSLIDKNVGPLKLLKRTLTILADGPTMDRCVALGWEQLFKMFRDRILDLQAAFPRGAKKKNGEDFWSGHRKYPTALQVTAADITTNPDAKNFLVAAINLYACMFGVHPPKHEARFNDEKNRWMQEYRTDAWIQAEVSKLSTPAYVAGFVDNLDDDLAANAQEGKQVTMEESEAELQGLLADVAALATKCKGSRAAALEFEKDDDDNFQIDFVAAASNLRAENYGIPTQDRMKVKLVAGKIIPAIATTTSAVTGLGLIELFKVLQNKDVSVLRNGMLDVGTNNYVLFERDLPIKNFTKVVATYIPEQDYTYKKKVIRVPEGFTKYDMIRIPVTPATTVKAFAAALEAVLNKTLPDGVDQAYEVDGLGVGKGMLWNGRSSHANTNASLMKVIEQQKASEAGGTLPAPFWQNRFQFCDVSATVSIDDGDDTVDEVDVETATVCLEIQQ

[3] = target: AMP-activated protein kinase, AMPK (Homo sapiens) (UniProt P54646+O43741+P54619+Q9UGJ0+Q9Y478+Q13131+Q9UGI9); experiment: AMP-dependent Kinase enzyme assay. An in vitro enzyme assay that detects ADP turnover that is directly proportional to AMPK activity. This uses naive AMPK that is activated during the assay with MK-8722; type: functional; conditions: 30 µM
[4] = target: Sialic acid-binding Ig-like lectin 9 (Homo sapiens) (UniProt Q9Y336); experiment: Hs-Siglec9 ALPHAscreen SOP 20170721; conditions: 10 µM
Sequence of Sialic acid-binding Ig-like lectin 9 (Homo sapiens) (Q9Y336 whole entry): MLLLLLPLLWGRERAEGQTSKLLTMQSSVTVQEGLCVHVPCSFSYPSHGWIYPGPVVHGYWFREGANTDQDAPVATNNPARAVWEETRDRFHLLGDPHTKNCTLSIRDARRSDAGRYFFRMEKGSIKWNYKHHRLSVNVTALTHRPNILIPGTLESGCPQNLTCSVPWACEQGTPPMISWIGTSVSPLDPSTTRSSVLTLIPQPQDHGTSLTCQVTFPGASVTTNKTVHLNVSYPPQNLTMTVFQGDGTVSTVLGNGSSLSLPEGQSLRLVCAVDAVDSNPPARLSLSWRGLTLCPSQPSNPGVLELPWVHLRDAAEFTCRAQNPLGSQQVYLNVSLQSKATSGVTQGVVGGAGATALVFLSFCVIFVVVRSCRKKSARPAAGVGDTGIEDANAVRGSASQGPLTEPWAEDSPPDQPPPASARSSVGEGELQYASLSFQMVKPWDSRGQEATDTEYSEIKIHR

[5] = test system: Trypanosoma cruzi; experiment: Trypanosoma cruzi phosphomannomutase and mannose-1-phosphate guanylyltransferase assay; type: functional; conditions: 10 µM
[6] = target: T2, Arginase-2, mitochondrial (Homo sapiens) (UniProt P78540); experiment: in vitro enzyme assay to detect the production of urea directly proportional to the activity of Arginase II; type: functional; conditions: 33.3 µM; note: in the data most compounds retested in dose-response had high values
T2 sequence (whole entry): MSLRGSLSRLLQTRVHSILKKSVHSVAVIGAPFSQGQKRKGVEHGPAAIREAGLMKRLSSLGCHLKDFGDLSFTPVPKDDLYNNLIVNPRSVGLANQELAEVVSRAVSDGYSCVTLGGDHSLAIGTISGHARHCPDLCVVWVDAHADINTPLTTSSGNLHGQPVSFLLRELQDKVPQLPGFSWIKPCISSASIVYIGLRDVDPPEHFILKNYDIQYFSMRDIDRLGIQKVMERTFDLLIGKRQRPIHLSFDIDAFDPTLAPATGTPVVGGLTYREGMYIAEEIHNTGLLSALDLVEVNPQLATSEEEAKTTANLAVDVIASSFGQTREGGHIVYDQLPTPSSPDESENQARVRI

[7] = target: T3, Proteasome subunit beta (Trypanosoma cruzi) (UniProt O96673); experiment: Trypanosoma cruzi proteasome chymotrypsin-like activity (TcProtChymo) assay.; note: in the data most compounds retested in dose-response had high values; type: functional; conditions: 9.37 µM
T3 sequence (whole entry): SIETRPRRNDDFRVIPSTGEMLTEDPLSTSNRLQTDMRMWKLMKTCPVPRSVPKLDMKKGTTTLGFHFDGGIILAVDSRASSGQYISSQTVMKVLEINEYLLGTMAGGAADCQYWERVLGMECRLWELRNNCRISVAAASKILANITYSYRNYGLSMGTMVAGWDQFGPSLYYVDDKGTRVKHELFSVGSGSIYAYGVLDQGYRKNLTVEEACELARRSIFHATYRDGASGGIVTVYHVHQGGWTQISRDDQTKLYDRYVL

[8] = species: Homo sapiens; experiment: To identify inhibition of the IFN signalling (Jak-Stat) pathway via expression of an eGFP reporter gene under the control of an IFN-stimulated response element (ISRE) containing MxA promoter.; type: functional; conditions: 30 µM
[9] = target: T4, Tyrosyl-tRNA synthetase, putative (Trypanosoma cruzi (strain CL Brener)) (UniProt Q4DSP6); experiment: Trypanosoma cruzi tyrosyl tRNA synthetase (TcYRS) _High Tyrosine SOP; type: functional; conditions: 30 µM; note: in the data most compounds retested in dose-response had high values
T4 sequence (whole entry): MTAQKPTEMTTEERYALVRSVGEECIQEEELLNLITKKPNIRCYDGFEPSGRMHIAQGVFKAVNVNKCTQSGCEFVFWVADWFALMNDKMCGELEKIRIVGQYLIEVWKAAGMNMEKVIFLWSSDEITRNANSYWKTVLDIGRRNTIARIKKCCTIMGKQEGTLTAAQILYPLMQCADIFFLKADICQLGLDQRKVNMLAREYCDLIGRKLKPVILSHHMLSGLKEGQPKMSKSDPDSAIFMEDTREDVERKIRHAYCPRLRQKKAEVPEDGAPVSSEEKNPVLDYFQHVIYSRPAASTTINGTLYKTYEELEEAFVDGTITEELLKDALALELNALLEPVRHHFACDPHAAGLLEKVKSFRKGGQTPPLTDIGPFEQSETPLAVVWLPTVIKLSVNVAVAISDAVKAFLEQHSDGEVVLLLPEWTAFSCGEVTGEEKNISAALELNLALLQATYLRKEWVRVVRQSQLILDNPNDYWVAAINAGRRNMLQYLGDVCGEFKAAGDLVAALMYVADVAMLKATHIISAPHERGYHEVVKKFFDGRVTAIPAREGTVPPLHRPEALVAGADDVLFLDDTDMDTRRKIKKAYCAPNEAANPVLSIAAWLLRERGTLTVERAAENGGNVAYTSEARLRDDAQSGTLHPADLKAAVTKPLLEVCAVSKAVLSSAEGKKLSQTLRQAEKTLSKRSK

[10] = target: T4, Tyrosyl-tRNA synthetase, putative (Trypanosoma cruzi (strain CL Brener)); experiment: Trypanosoma cruzi tyrosyl tRNA synthetase (TcYRS) SOP; type: functional; conditions: 30 µM
[11] = target: Chromo domain-containing protein 1 (Saccharomyces cerevisiae (strain ATCC 204508 / S288c) (Baker's yeast)) (UniProt P32657); experiment: ScCHD-1 Enzyme Inhibition Assay; type: functional; conditions: 30 µM; note: in the data most compounds retested in dose-response had high values
Sequence of Chromo domain-containing protein 1 (Saccharomyces cerevisiae (strain ATCC 204508 / S288c) (Baker's yeast)) (P32657 whole entry, the tested form may be a part): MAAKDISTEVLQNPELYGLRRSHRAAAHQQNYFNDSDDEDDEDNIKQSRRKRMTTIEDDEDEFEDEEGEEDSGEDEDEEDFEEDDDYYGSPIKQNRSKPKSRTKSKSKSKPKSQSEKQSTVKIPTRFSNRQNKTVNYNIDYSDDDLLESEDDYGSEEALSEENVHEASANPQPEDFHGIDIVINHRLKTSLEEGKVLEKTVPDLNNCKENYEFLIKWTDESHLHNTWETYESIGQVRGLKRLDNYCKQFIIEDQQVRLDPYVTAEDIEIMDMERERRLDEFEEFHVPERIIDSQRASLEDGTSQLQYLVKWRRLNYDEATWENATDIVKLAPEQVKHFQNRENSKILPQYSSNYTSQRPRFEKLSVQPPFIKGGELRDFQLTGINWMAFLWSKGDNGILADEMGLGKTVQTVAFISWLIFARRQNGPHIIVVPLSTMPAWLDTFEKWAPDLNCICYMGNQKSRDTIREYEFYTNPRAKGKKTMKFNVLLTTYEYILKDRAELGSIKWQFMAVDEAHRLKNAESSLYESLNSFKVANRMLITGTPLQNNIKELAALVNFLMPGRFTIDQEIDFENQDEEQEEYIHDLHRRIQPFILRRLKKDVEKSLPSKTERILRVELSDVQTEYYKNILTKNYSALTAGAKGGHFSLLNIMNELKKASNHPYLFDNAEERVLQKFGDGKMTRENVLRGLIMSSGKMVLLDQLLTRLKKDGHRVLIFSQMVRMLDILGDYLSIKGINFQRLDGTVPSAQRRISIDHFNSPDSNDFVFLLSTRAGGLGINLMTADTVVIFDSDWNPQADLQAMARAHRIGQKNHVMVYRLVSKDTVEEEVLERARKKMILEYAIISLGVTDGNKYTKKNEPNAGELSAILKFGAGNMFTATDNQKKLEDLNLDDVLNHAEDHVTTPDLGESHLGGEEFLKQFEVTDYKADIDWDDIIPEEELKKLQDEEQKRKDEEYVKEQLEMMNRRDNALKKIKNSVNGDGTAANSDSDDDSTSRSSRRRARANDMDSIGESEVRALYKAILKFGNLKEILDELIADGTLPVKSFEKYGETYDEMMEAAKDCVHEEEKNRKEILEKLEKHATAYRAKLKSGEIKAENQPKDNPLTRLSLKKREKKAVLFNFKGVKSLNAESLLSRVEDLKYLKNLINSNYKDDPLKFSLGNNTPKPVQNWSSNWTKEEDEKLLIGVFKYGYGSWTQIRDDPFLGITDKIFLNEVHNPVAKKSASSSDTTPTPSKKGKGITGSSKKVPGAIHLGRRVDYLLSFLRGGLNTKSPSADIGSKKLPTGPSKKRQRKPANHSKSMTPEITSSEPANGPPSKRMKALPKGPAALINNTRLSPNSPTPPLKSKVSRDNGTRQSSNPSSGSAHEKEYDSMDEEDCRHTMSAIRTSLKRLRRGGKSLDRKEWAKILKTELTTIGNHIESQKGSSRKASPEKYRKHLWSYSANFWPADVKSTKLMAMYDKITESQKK

Sequence of Protein translocase subunit SecA (Escherichia coli (strain K12)) (P10408 whole entry): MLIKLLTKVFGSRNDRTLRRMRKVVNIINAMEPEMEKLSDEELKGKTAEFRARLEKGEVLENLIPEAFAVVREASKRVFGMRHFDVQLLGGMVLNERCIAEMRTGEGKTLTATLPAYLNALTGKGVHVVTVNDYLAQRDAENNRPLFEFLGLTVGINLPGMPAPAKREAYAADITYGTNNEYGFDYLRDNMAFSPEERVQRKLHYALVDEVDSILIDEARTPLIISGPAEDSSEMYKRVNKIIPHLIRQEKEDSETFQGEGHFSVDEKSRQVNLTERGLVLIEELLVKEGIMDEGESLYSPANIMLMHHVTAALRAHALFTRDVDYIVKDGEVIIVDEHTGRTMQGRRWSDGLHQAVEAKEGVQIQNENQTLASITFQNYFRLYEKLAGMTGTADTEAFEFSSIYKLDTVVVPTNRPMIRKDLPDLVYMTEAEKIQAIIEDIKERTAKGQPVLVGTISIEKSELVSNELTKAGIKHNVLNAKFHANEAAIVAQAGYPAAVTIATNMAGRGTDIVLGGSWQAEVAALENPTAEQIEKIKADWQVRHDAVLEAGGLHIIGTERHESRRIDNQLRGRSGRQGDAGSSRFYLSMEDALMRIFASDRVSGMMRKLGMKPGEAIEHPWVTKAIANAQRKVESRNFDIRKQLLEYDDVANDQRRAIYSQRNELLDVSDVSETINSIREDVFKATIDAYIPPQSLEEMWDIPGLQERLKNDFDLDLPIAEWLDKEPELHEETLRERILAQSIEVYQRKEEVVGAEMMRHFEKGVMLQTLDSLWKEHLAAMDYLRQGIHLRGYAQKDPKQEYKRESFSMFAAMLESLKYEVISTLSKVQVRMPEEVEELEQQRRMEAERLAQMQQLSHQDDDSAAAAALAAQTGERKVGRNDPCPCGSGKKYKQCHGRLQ

| SMILES | Percent Effect [1] [%] | Percent Effect [2] [%] | Percent Effect [3] [%] | Percent Effect [4] [%] | Percent Effect [5] [%] | Percent Effect [6] [%] | Percent Effect [7] [%] | Percent Effect [8] [%] | Percent Effect [9] [%] | Percent Effect [10] [%] | Percent Effect [11] [%] |
| --- | --- | --- | --- | --- | --- | --- | --- | --- | --- | --- | --- |
| CNS(=O)(=O)c1ccc(C(=O)NCCc2ccccn2)cc1 | -1.2 | 13.2 | -0.141 | 1.24 | -0.28 | -5.4 | 10.2 | -22.9 | 7.39 | 16.1 | -7.59 |
| CC(O)CNC(=O)NCc1ccc(N2CCNC(=O)C2)cc1 (configuration not stated) | -3.56 | 20.8 | -9.88 | 10.6 | 2.06 | -0.712 | 4.73 | -4.97 | 11.7 | 21.9 | -11.2 |
| O=C(CCCc1nnc(-c2ccccc2)o1)N1CCN(CCO)CC1 | 0.944 | 5.06 | -13.1 | 8.28 | -2.36 | 5.7 | 12.2 | 0.191 | 2.46 | 8.86 | -6.47 |
| CCc1nc(C2CCCN2C(=O)CCc2ccc3c(c2)OCO3)no1 (configuration not stated) | -3.47 | -5.41 | 2.98 | 5.83 | 3.62 | -3.14 | -6.46 | 10.2 | 1.98 | 1.22 | 10.8 |
| Cc1nc(C)n(CC2CN(CC(=O)Nc3cccnc3)CCO2)n1 (configuration not stated) | -3.48 | 4.17 | 1.48 | -1.08 | -0.486 | 2.65 | 2.1 | -1.3 | 4.21 | 5.13 | 0.336 |
| Cc1noc2ncc(C(=O)N3CCCC3c3ccncc3)cc12 (configuration not stated) | -7.65 | 20.2 | -6.44 | 0.762 | 10.1 | -3.42 | 17.4 | 21.9 | 5.42 | 24.1 | -9.53 |
| Cc1n[nH]c(C(=O)NCc2ccnc(OCC(F)(F)F)c2)c1Br | -4.7 | 23.7 | -2.47 | 1.14 | 8.08 | -0.383 | 18.4 | 5.22 | 6.37 | 24.4 | -11.1 |
| CC(NC1(CNC(=O)CC(C)(C)C)CCOCC1)c1ccccc1 (configuration not stated) | -5.63 | 8.11 | 1.15 | 15.6 | -0.684 | 4.22 | 9.19 | -9.78 | 3.23 | 11.1 | -2.98 |
| O=C(NCCNc1ccc(C(F)(F)F)cn1)c1ccc(Br)cc1F | -3.12 | 10.4 | 7.24 | -16.8 | -5.39 | -2.74 | 11.9 | 6.29 | 3.81 | 14.1 | -26.3 |
| Cc1cc(C(=O)NCCN2CCCC(C)C2)nn1C (configuration not stated) | -4.5 | 5.2 | -3.57 | -8.23 | -0.187 | 0 | 0.169 | 27.8 | 3.88 | 7.32 | -0.528 |
| COc1ccccc1OCc1cc(C(=O)N2C[C@H](O)[C@@H](N(C)C)C2)n[nH]1 | -3.86 | 6.94 | 0.606 | -3.31 | -1.46 | 0.442 | 11.9 | 9.72 | 2.1 | 2.56 | -2.07 |
| CC(C)C(=O)N1CCN(Cc2csc(-c3ncccn3)n2)CC1 | -3.04 | 0 | 9.34 | 3.09 | 1.27 | 0 | 11.4 | 2.18 | 4.25 | 10.4 | -1.19 |
| COc1ccccc1OCCN1CCC(N2CCNC2=O)CC1 | -6.27 | 5.41 | 1.68 | 3.47 | -5.66 | 3.51 | 12 | 18.9 | -3.96 | -13.4 | 0.174 |
| CCn1nc(C)c2nc(C(C)C)nc(NCCOC)c21 | -4.55 | 6.67 | 7.63 | 3.6 | 2.36 | -4.4 | 15.5 | 19.2 | 5.29 | 12.8 | -9.33 |
| COCCOCc1cccc(NC(=O)N2CCCC2c2ccncc2)c1 (configuration not stated) | -2.97 | 13 | -3.58 | 1.28 | -4.02 | 1.9 | 5.09 | 16.9 | 6.67 | 7.06 | -20.8 |
| Cc1ccc(CC(=O)N2Cc3nccn3CC(Cn3cccn3)C2)cc1 (configuration not stated) | 0.712 | 8.22 | -7.73 | 14.5 | 3.77 | 2.79 | 11.2 | 17.3 | 4.17 | 16.1 | -6.87 |
| Cc1cnc(CN2CCOC(CNc3cccnn3)C2)cn1 (configuration not stated) | 0.476 | -7.79 | -0.781 | 0.564 | -6.74 | 8.54 | 0.676 | 17.9 | 0.971 | -2.44 | -5.93 |
| CCc1nc(C2CCCN(C(=O)CN(C)S(C)(=O)=O)C2)no1 (configuration not stated) | -5.19 | 18.2 | -2.51 | -7.32 | 6.95 | -2.32 | 9.3 | 0.959 | 6.67 | 21.2 | -25.7 |
| Cc1cc(C(=O)N2CC[C@@H]3CN(S(C)(=O)=O)CCO[C@@H]3C2)c(C)o1 | -2.68 | 13.5 | 1.13 | -7.58 | -3.62 | 2.87 | 25.6 | -7.91 | 4.32 | 15.4 | -2.64 |
| CN(CCCc1cnn(C)c1)C(=O)C1CCOC1 (configuration not stated) | -4.14 | 2.74 | 3.21 | 1.94 | -6.46 | -1.36 | 13.1 | 10.7 | 3.23 | 2.5 | -1.18 |
| CC(C)=CCN(C)C1CCCN(Cc2noc(C)n2)C1 (configuration not stated) | -2.36 | 18.9 | 22.7 | -3.99 | -3.06 | 1.29 | 9.7 | 15.7 | 1.98 | 13.4 | -3.38 |
| Cc1ncsc1C(=O)NCCOc1ncc(Cl)cc1Cl | -6.27 | 5.41 | 1.84 | 0.223 | 0.977 | 4.17 | 11.1 | 25.4 | 10.9 | 11 | -5.96 |
